Bioassay records deposited in PubChem by National Center for Advancing Translational Sciences (NCATS).
Most compounds without a hit are left out; they make up all but 2.6% or so of the library.
Cruzain inh Det = blocks cruzain activity in presence of Triton detergent. purified cruzain, Z-FR-AMC fluorescence, 0.01% Triton. Potency, µM, hits mostly inhibitors. 200,000 compounds, 0.43% hits; further: nearly all actives have a fitted effect of over 40% in size
Target sequence (P25779 123-467 limits assumed): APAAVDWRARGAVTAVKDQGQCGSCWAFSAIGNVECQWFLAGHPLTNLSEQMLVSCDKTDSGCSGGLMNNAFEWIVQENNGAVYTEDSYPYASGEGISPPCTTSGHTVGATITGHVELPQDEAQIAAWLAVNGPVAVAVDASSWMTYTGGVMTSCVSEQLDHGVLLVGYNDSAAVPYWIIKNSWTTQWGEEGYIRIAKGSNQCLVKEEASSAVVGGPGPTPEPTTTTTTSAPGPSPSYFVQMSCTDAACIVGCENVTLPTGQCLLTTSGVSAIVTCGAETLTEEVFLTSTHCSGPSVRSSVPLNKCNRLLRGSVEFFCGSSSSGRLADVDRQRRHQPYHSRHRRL
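Read-out: AMC fluorescence (360 nm excitation, 450 nm emission), four reads over 2 min, first-to-third difference used. Conditions: cruzain 1.5 nM, Z-FR-AMC 2 uM, pH 5.5 acetate, 5 mM DTT, 0.01% Triton X-100.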
Cruzain noTriton = blocks cruzain activity in detergent-free assay; Potency, µM, hits mostly inhibitors; AID 1476; P25779; purified cruzain, Z-FR-AMC fluorescence, no detergent; 200,000 compounds, 2.3% hits; further: nearly all actives have a fitted effect of over 40% in size
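Purified cruzain at 1.5 nM, pre-incubated 15 min with compound at room temperature in 100 mM sodium acetate pH 5.5, 5 mM DTT, 0.00005% Triton X-100. Reaction started with 2 uM Z-FR-AMC; AMC fluorescence increase over 60 s gives rate.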
Hits are given with their value. The call rests on the fitted dose curve; in most records, active means well fitted curve in the direction sought with a large enough effect; inconclusive means small, poorly fitted or top-dose-only effect, or another doubt; inactive means no such curve, though single readings can be large; an effect the other way counts as inactive or inconclusive.

COc1ccc(N=c2oc3cc(O)ccc3cc2C(=O)NCC2CCCO2)cc1 (configuration not stated) was read as Cruzain inh Det inactive and Cruzain noTriton inactive.
N#C/C(=C\c1ccc(-c2cccc(Cl)c2)o1)C(=O)Nc1cccc2cccnc12 was read as Cruzain inh Det inactive and Cruzain noTriton 3.2µM.
CCc1ccc(NC(=O)Cn2nnc(C(=O)NCc3ccc(C)cc3)c2N)cc1 was read as Cruzain inh Det inactive and Cruzain noTriton 20µM.
CCN(CC)C(=O)CN(C#N)c1nc(OC)nc(N(C)C)n1 was read as Cruzain inh Det inactive and Cruzain noTriton inactive.
`O=C(Nc1ccc(/C=C/c2nc3ccccc3o2)cc1)c1c(F)cccc1F` gave Cruzain inh Det inactive and Cruzain noTriton 10µM.
For Cc1ccc(Cn2c(SCC(=O)C(C)(C)C)nc3ccsc3c2=O)cc1 the results were Cruzain inh Det inactive and Cruzain noTriton inactive.
Screening CCOc1ccc(-n2nc3ccc(NC(=O)c4ccc(C)cc4C)cc3n2)cc1 returned Cruzain inh Det inactive and Cruzain noTriton inactive.
O=C1CSC(=S)N1/N=C/C=C/c1ccccc1 was read as Cruzain inh Det inconclusive and Cruzain noTriton 32µM.
COc1cccc(/C=N/N2C(=O)CSC2=S)c1O was read as Cruzain inh Det inconclusive and Cruzain noTriton inactive.
Screening COC(=O)C1=C(C)OC(N)=C(C#N)C1c1ccc(OC)c(OC)c1OC (configuration not stated) returned Cruzain inh Det inactive and Cruzain noTriton inactive.
Screening CN1CCN(c2ncc3nc(CCc4ccccc4)c(=O)n(CCC#N)c3n2)CC1 returned Cruzain inh Det inactive and Cruzain noTriton inactive.
COc1cccc2c1[C@H](CO)N1[C@H](C#N)[C@@H]3C[C@H](C(=O)O)[C@@H]([C@@H]1C2)N3C was read as Cruzain inh Det inactive and Cruzain noTriton inactive.
For COc1ccccc1-c1nc2c(c(SCc3cccc(Cl)c3)n1)Cc1c(CO)cnc(C)c1O2 the results were Cruzain inh Det inactive and Cruzain noTriton inconclusive.
For Cc1ccc(S(=O)ON2CCC(C(=O)O)(c3ccccc3)CC2)cc1 (configuration not stated) the results were Cruzain inh Det inactive and Cruzain noTriton inactive.
For COc1ccc(NC(=O)c2nc(S(C)(=O)=O)ncc2N(Cc2ccc(C)cc2)Cc2ccco2)cc1Cl the results were Cruzain inh Det inactive and Cruzain noTriton 10µM.
`CCN1C(=O)c2ccccc2Sc2ccc(NC(=O)Nc3ccc(C(C)=O)cc3)cc21` gave Cruzain inh Det inactive and Cruzain noTriton inactive.
`Cc1ccc2oc(-c3ccc(NC(=O)c4oc5ccc(Cl)cc5c4C)cc3)nc2c1` gave Cruzain inh Det inactive and Cruzain noTriton inactive.
For CC(=O)Nc1ccc(C(=O)OCC(=O)c2ccc(C)c([N+](=O)[O-])c2)cc1 the results were Cruzain inh Det inactive and Cruzain noTriton inactive.
Screening COc1ccc(N2C(=O)/C(=C/c3ccc([N+](=O)[O-])cc3)C=C2c2ccccc2)cc1 returned Cruzain inh Det inactive and Cruzain noTriton 16µM.
For CCc1ccc(NC(=O)CSc2nc(C)c(C(=O)Nc3ccc(Cl)cc3)c(-c3ccc(OC)cc3)c2C#N)cc1 the results were Cruzain inh Det inactive and Cruzain noTriton 7.9µM.
Screening COc1ccc(-n2c(C(C)n3nc(C)c([N+](=O)[O-])c3C)n[nH]c2=S)cc1 (configuration not stated) returned Cruzain inh Det inactive and Cruzain noTriton inactive.
CCN(Cc1ccccc1)Cc1c(O)ccc2c(=O)c(-c3ccccc3Cl)coc12 was read as Cruzain inh Det inactive and Cruzain noTriton inactive.
OC(Cc1ccccc1)(Cc1ccccc1)c1ccccc1 was read as Cruzain inh Det inactive and Cruzain noTriton inactive.
Screening O=[N+]([O-])c1ccc(S(=O)(=O)N2CCn3cccc3C2c2ccc(Br)cc2)cc1 (configuration not stated) returned Cruzain inh Det inactive and Cruzain noTriton inconclusive.
Screening COc1cc2c(cc1NC(=O)CN1CCN(S(=O)(=O)c3ccccc3F)CC1)oc1ccccc12 returned Cruzain inh Det inactive and Cruzain noTriton 25.1µM.
C/C(=N\Nc1nc2ccccc2s1)c1cccs1 was read as Cruzain inh Det inactive and Cruzain noTriton inactive.
For COC(=O)c1cccc(Nc2c(-c3ccc(O)c(OC)c3)nc3nc[nH]n23)c1 the results were Cruzain inh Det inactive and Cruzain noTriton inactive.
Screening O=S(=O)(Cc1ccccc1)c1nnnn1C1CCCCC1 returned Cruzain inh Det inactive and Cruzain noTriton inactive.
`CCN(CC)c1ccc(/C=c2\sc3nnc(-c4ccccc4Cl)n3c2=O)cc1` gave Cruzain inh Det inactive and Cruzain noTriton 12.6µM.
For COc1cc2c(cc1OC)[C@@]13CCN4C=C5CCO[C@H]6CC(=O)N2[C@@H]1C6[C@H]5C[C@H]43 (some centres not stated) the results were Cruzain inh Det inactive and Cruzain noTriton inactive.
For O=C(CSc1ncnc2sc3c(c12)CCCC3)N1CCC(c2noc3ccc(F)cc23)CC1 the results were Cruzain inh Det inactive and Cruzain noTriton 16µM.
Screening Cc1cccc(OCc2nnc(SCC(=O)N3c4ccccc4Sc4ccc(Cl)cc43)o2)c1 returned Cruzain inh Det inactive and Cruzain noTriton 13µM.
For N#CCc1c(C#N)c(N)nc(N2CCN(c3ccc(F)cc3)CC2)c1C#N the results were Cruzain inh Det inactive and Cruzain noTriton 16µM.
For CCCn1c(=O)c(C(=O)NNS(=O)(=O)c2ccc(C)cc2)c(O)c2ccccc21 the results were Cruzain inh Det inactive and Cruzain noTriton 13µM.
Cc1cc(C)c2nc(NC(=O)c3ccc(S(=O)(=O)N4CCCC4)cc3)sc2c1 was read as Cruzain inh Det inactive and Cruzain noTriton inconclusive.
For O=C(Nc1ccc(Cl)cc1)[C@@H]1[C@@H]2C(=O)N(c3ccc(Cl)cc3)C(=O)[C@@H]2[C@H]2C=CC=NN21 the results were Cruzain inh Det inactive and Cruzain noTriton 20µM.
Screening CCOc1ccc(N=c2oc3cc(O)ccc3cc2C(=O)NCC2CCCO2)cc1 (configuration not stated) returned Cruzain inh Det inactive and Cruzain noTriton 6.3µM.
`CCc1c(C)sc(NC(=O)CCc2ccc(OC)cc2)c1C(N)=O` gave Cruzain inh Det inactive and Cruzain noTriton inactive.
Screening O=C(Nc1ccccc1)C(=O)c1cn(CC(=O)N2CCCCC2)c2ccccc12 returned Cruzain inh Det inactive and Cruzain noTriton inactive.
Screening [N-]=[N+]=[N-] returned Cruzain inh Det inactive and Cruzain noTriton inactive.
For CCc1ccc(NC(=O)c2cc3c(COC(C)=O)cnc(C)c3oc2=O)cc1 the results were Cruzain inh Det inactive and Cruzain noTriton inactive.
For O=C(/C=C/Nc1ccc(S(=O)(=O)Nc2ncccn2)cc1)c1ccc(Cl)c(Cl)c1 the results were Cruzain inh Det inactive and Cruzain noTriton 32µM.
`COc1ccc(CNC(=O)C2CCN(S(=O)(=O)c3cccc4nonc34)CC2)cc1OC` gave Cruzain inh Det inactive and Cruzain noTriton inactive.
Screening CCc1ccccc1NC(=O)c1nnn(CC(=O)Nc2c(C)cc(C)cc2C)c1N returned Cruzain inh Det inactive and Cruzain noTriton 32µM.
Screening O=C1c2cccc3c(N4CCOCC4)c([N+](=O)[O-])cc(c23)C(=O)N1c1cccc2ccccc12 returned Cruzain inh Det inactive and Cruzain noTriton 13µM.
